What all share (experiment): NCI-60 one-dose screen, 48 h (100 = growth as untreated, 0 = no growth, -100 = all killed)
Common to all, as to conditions: 10 µM unless noted

In test [1] the test system is NCI-H23 lung.
Test [2] has as its system NCI-H226 lung.
Test [3] has as its system NCI-H322M lung.
The test system of test [4] is HOP-62 NSCLC.
In test [5] the test system is NCI-H460 lung.
The subject of test [6] is HOP-92 NSCLC.
Test [7] has as its system NCI-H522 lung.
The test system of test [8] is A549/ATCC NSCLC.
The test system of test [9] is 786-0 renal.
In test [10] the test system is COLO 205 colon.
The test system of test [11] is DU-145 prostate.
The subject of test [12] is K-562 leukemia.
Test [13] relates to MALME-3M melanoma.
Test [14] relates to MDA-MB-231 breast.
Test [15] deals with RXF 393 renal.
In test [16] the test system is SF-268 CNS.
Test [17] has as its system SF-295 CNS.
The subject of test [18] is SF-539 CNS.
In test [19] the test system is UACC-257 melanoma.
Test [20] has as its system M14 melanoma.

About 83,000 compounds went through this panel and 20% of them were active in at least one assay; those are over-represented in the sample as a whole.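 Growth was measured after 48 h exposure to one concentration of compound in 96-well plates. Values under 10 count as active.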 A number with no mark means an inactive call. Calls of active or inactive are those of the source.

Data on eight compounds can be found in PubChem BioAssay (NCI).

In the case of `O=[N+]([O-])c1ccc(Oc2nc(Nc3ccc(O[C@H]4CO[C@H]5[C@@H]4OC[C@@H]5O)c(Cl)c3)ncc2F)c(Cl)c1`, the growth is 25.7% in [1]; 19.5% in test [2]; 29.9% in [3]; 23.2% in test [4]; 22.7% in test [5]; -7.77% (active) in test [6]. Moreover, the growth in test [7] was 8.06% (active); in [8], 40%; in test [9], 21.4%; in test [10], 33.3%; in test [11], 27.3%; in [12] it was 22.2%. In addition, the growth was 18.6% in [13]; 26.8% in test [14]; 13.6% in [15]; 31.6% in test [16]; 26.4% in test [17]; 19.5% in test [18]. The growth in test [19] was 43.9%; in [20], 23.9%.
With `Cc1onc2c(-c3ccccc3)n[nH]c(=O)c12`, the growth in test [1] is 100%; in [2], 110%; in test [3] it was 72.5%; in [4], 90.2%; in [5] it was 109%; in [6], 52.3%. Besides, the growth is 94.4% in test [7]; 114% in test [8]; 95% in [9]; 146% in [10]; 110% in test [11]; 69.8% in test [12]. Moreover, the growth is 81.5% in test [13]; 100% in test [14]; 122% in test [15]; 121% in [16]; 97.1% in [17]; 93.8% in test [18]. The growth was 122% in test [19] and 105% in [20].
For `c1ccc(CO[C@H]2CO[C@H]3[C@@H]2OC[C@@H]3Oc2ccc(Nc3ncnc4ccsc34)cc2)cc1`, the growth in test [1] is 62.6%; in test [2], 80.3%; in [3] it was 93.1%; in test [4] it was 86.5%; in [5], 84.5%; in [6] it was 65%. The growth in [7] was 70.4%; in test [8], 81.7%; in test [9], 87.2%; in test [10], 71.8%; in test [11] it was 89%; in test [12], 62.1%. The growth in [13] is 53.4%; in test [14] it was 71.7%; in test [15] it was 83.1%; in test [16] it was 78%; in test [17] it was 63.3%; in test [18], 73.1%. For the same compound, the growth is 78% in test [19] and 79.5% in test [20].
Consider `Cc1ccc(/C=C2\Oc3ccc(O)c(O)c3C2=O)cc1`, for which the growth in [1] was 36.6%; in test [2], 62.2%; in [3], 58%; in test [4] it was 44.8%; in test [5], 43.4%; in test [6], 35.9%. Further, the growth was 13.6% in [7]; 73.1% in test [8]; 52.5% in test [9]; 107% in test [10]; 46.1% in test [11]; 19.2% in test [12]. For the same compound, the growth in test [13] was 66.1%; in [14] it was 56.1%; in test [15], 27.4%; in [16], 37.5%; in test [17], 54%; in test [18] it was 32.7%. Further, the values for the growth in test [19] and in test [20] were 96.6% and 56.1%, respectively.
Take `O=C1CCC/C=C\C[C@H]2C=CC(=O)/C2=C/C[C@H](CCc2cccc(C(F)(F)F)c2)O1`: the growth in [1] is -22% (active); in test [2], -36.2% (active); in test [3] it was -44.6% (active); in [4] it was -73.7% (active); in [5], -24.6% (active); in test [6], -46.5% (active). In addition, the growth in test [7] is -88.7% (active); in test [8], 0.826% (active); in test [9] it was -79.2% (active); in [10], -84.8% (active); in [11], -44.6% (active); in test [12], 0.315% (active). Besides, the growth in [13] was -25.5% (active); in test [15] it was -81.9% (active); in test [16], -39% (active); in test [17] it was -22.9% (active); in test [18], -56.7% (active); in [19], -34.7% (active). In test [20], the growth was -30.9% (active).
For `O=c1ccn(Cc2cn(-c3c4ccccc4nc4ccccc34)nn2)c(=O)[nH]1`, the growth is 94% in test [1]; 102% in test [2]; 99.2% in test [3]; 97.7% in test [4]; 96.5% in test [5]; 84.7% in test [6]. Further, the growth in [7] was -57.4% (active); in [8], 91.2%; in [9], 90.9%; in test [10], 108%; in test [11], 74.6%; in test [12] it was 33.1%. Besides, the growth in test [13] was 98.6%; in test [14], 89.4%; in [15], 98.2%; in test [16], 99.6%; in test [17] it was 106%; in [18], 101%. Besides, the values for the growth in test [19] and in test [20] were 85.6% and 98.4%, respectively.
On to `COC(=O)[C@H](C)NC(=O)NC(=O)NC(=O)CI`, for which the growth in [1] is 86.2%; in [2], 89.2%; in test [3], 103%; in [4] it was 98.4%; in test [5] it was 104%; in [6], -21.4% (active). For the same compound, the growth was -75% (active) in test [7]; 96.4% in test [8]; 63.9% in test [9]; 32% in test [10]; 84.5% in [11]; 7.73% (active) in test [12]. Also, the growth in test [13] was -53.9% (active); in test [15], 59.1%; in [16], 82.6%; in [17], 91.9%; in test [18] it was 94.6%; in [19] it was 104%. For the same compound, in [20], the growth is 58.5%.
As to `COC1=C(C)C(=O)c2c(c(CCCl)c3n2CCC3OC(C)=O)C1=O` (configuration not stated), the growth in test [1] is -12% (active); in test [2] it was -14.9% (active); in [3] it was -14.8% (active); in [4], -22.4% (active); in test [5], -14.3% (active); in test [6] it was 56.4%. Moreover, the growth is -56.9% (active) in test [7]; 1.27% (active) in [8]; -32.4% (active) in test [9]; -60% (active) in [10]; -9.56% (active) in [11]; 12.7% in test [12]. The growth in [13] was -64.3% (active); in test [15], -54.3% (active); in test [16], 10.4%; in test [17], -11.7% (active); in [18] it was -41.7% (active); in test [19], -50.2% (active). In addition, the growth in test [20] was -46.3% (active).
